# In the supplement of paper PMC12282887:
# ± gives the standard deviation of the averaged measurements.
# Columns and labels:
# Test in all cases: promoter activity interaction Z-score (Lux/OD deviation from empty-vector control); higher = stronger promoter induction by the compound
# [1] = test system: E. coli BW25113 marRABp lux reporter; conditions: 188.3 µg/ml
# Summary of the method: (§1)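 Every compound was given at four 1:2 dilutions, in biological duplicates, to E. coli BW25113 carrying low-copy luxCDABE promoter reporters in wild-type or single-gene deletion backgrounds. Growth in 40 µl LB Lennox in 384-well plates at 37°C was followed by OD600 and luminescence readings every 30 min for 12 h, integrated over 0–8 h for wild type and 1–9 h for deletion strains, with wells below 10% of the median growth value excluded. Scores are Z-transformed residuals of growth-normalised luminescence fitted against a control.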
# [2] = test system: E. coli BW25113 micFp lux reporter
# Summary of the method: as §1
# [3] = test system: E. coli BW25113 ompFp lux reporter
# Summary of the method: as §1
# [4] = test system: E. coli BW25113 robp lux reporter
# Summary of the method: as §1
# [5] = test system: E. coli BW25113 soxSp lux reporter
# Summary of the method: as §1
# [6] = test system: E. coli BW25113 tolCp lux reporter
# Summary of the method: as §1
# [7] = 23.5 µg/ml, genetic background: wild type
# [8] = 23.5 µg/ml, genetic background: ΔmarA
# [9] = 23.5 µg/ml, genetic background: Δrob
# [10] = 23.5 µg/ml, genetic background: ΔsoxS
# [11] = 47.1 µg/ml, genetic background: wild type
# [12] = 47.1 µg/ml, genetic background: ΔmarA
# [13] = 47.1 µg/ml, genetic background: Δrob
# [14] = 47.1 µg/ml, genetic background: ΔsoxS
# [15] = 94.1 µg/ml, genetic background: wild type
# [16] = 94.1 µg/ml, genetic background: ΔmarA
# [17] = 94.1 µg/ml, genetic background: Δrob
# [18] = 94.1 µg/ml, genetic background: ΔsoxS
# [19] = 188.3 µg/ml, genetic background: wild type
# [20] = 188.3 µg/ml, genetic background: ΔmarA
# [21] = 188.3 µg/ml, genetic background: Δrob
# [22] = 188.3 µg/ml, genetic background: ΔsoxS
compound,measurement,setting,value
C[C@H](CCC(=O)O)[C@H]1CC[C@H]2[C@@H]3CC[C@@H]4C[C@H](O)CC[C@]4(C)[C@H]3CC[C@]12C [Lithocholic acid],promoter activity interaction Z-score,[1]; genetic background: Δrob,0.123 ± 0.086
same,promoter activity interaction Z-score,[1]; genetic background: ΔsoxS,0.0918 ± 0.55
same,promoter activity interaction Z-score,[2]; [7],-0.113 ± 0.26
same,promoter activity interaction Z-score,[2]; [8],0.16 ± 0.35
same,promoter activity interaction Z-score,[2]; [9],0.238 ± 0.17
same,promoter activity interaction Z-score,[2]; [10],-0.193 ± 0.12
same,promoter activity interaction Z-score,[2]; [11],0.314 ± 0.66
same,promoter activity interaction Z-score,[2]; [12],0.226 ± 0.41
same,promoter activity interaction Z-score,[2]; [13],0.0535 ± 0.017
same,promoter activity interaction Z-score,[2]; [14],0.243 ± 0.36
same,promoter activity interaction Z-score,[2]; [15],0.275 ± 0.18
same,promoter activity interaction Z-score,[2]; [16],0.187 ± 0.33
same,promoter activity interaction Z-score,[2]; [17],0.0887 ± 0.27
same,promoter activity interaction Z-score,[2]; [18],-0.363 ± 0.17
same,promoter activity interaction Z-score,[2]; [19],-0.215 ± 0.76
same,promoter activity interaction Z-score,[2]; [20],0.379 ± 0.47
same,promoter activity interaction Z-score,[2]; [21],-0.0294 ± 0.12
same,promoter activity interaction Z-score,[2]; [22],-0.253 ± 0.14
same,promoter activity interaction Z-score,[3]; [7],-0.331 ± 0.28
same,promoter activity interaction Z-score,[3]; [8],0.388 ± 0.35
same,promoter activity interaction Z-score,[3]; [9],0.233 ± 0.41
same,promoter activity interaction Z-score,[3]; [10],-0.266 ± 0.66
same,promoter activity interaction Z-score,[3]; [11],-0.361 ± 0.42
same,promoter activity interaction Z-score,[3]; [12],-0.326 ± 0.22
same,promoter activity interaction Z-score,[3]; [13],0.512 ± 0.58
same,promoter activity interaction Z-score,[3]; [14],0.0216 ± 0.97
same,promoter activity interaction Z-score,[3]; [15],-1.02 ± 0.35
same,promoter activity interaction Z-score,[3]; [16],-0.0279 ± 0.11
same,promoter activity interaction Z-score,[3]; [17],-0.2 ± 0.59
same,promoter activity interaction Z-score,[3]; [18],-1.15 ± 0.78
same,promoter activity interaction Z-score,[3]; [19],-0.885 ± 0.27
same,promoter activity interaction Z-score,[3]; [20],-0.942 ± 0.53
same,promoter activity interaction Z-score,[3]; [21],-0.571 ± 0.34
same,promoter activity interaction Z-score,[3]; [22],-0.828 ± 0.72
same,promoter activity interaction Z-score,[4]; [7],0.566 ± 0.055
same,promoter activity interaction Z-score,[4]; [8],1.44 ± 0.64
same,promoter activity interaction Z-score,[4]; [9],0.487 ± 0.029
same,promoter activity interaction Z-score,[4]; [10],0.99 ± 0.62
same,promoter activity interaction Z-score,[4]; [11],-0.0796 ± 0.041
same,promoter activity interaction Z-score,[4]; [12],0.19 ± 0.14
same,promoter activity interaction Z-score,[4]; [13],0.443 ± 0.039
same,promoter activity interaction Z-score,[4]; [14],1.04 ± 0.47
same,promoter activity interaction Z-score,[4]; [15],-0.0166 ± 0.45
same,promoter activity interaction Z-score,[4]; [16],1.08 ± 0.44
same,promoter activity interaction Z-score,[4]; [17],0.223 ± 0.44
same,promoter activity interaction Z-score,[4]; [18],0.195 ± 0.21
same,promoter activity interaction Z-score,[4]; [19],-0.492 ± 1.1
same,promoter activity interaction Z-score,[4]; [20],0.59 ± 0.34
same,promoter activity interaction Z-score,[4]; [21],0.0946 ± 0.17
same,promoter activity interaction Z-score,[4]; [22],0.391 ± 0.17
same,promoter activity interaction Z-score,[5]; [7],0.313 ± 0.3
same,promoter activity interaction Z-score,[5]; [8],-0.0502 ± 0.087
same,promoter activity interaction Z-score,[5]; [9],0.0422 ± 0.029
same,promoter activity interaction Z-score,[5]; [10],0.057 ± 0.13
same,promoter activity interaction Z-score,[5]; [11],-0.126 ± 0.1
same,promoter activity interaction Z-score,[5]; [12],-0.195 ± 0.067
same,promoter activity interaction Z-score,[5]; [13],0.0214 ± 0.095
same,promoter activity interaction Z-score,[5]; [14],-0.0763 ± 0.36
same,promoter activity interaction Z-score,[5]; [15],-0.137 ± 0.33
same,promoter activity interaction Z-score,[5]; [16],-0.217 ± 0.014
same,promoter activity interaction Z-score,[5]; [17],-0.165 ± 0.32
same,promoter activity interaction Z-score,[5]; [18],-0.531 ± 0.61
same,promoter activity interaction Z-score,[5]; [19],-0.578 ± 0.011
same,promoter activity interaction Z-score,[5]; [20],-0.284 ± 0.089
same,promoter activity interaction Z-score,[5]; [21],-0.408 ± 0.33
same,promoter activity interaction Z-score,[5]; [22],-0.418 ± 0.97
same,promoter activity interaction Z-score,[6]; [7],0.238 ± 0.82
same,promoter activity interaction Z-score,[6]; [8],1.52 ± 0.56
same,promoter activity interaction Z-score,[6]; [9],0.914 ± 0.84
same,promoter activity interaction Z-score,[6]; [10],0.608 ± 1.3
same,promoter activity interaction Z-score,[6]; [11],-0.0238 ± 0.039
same,promoter activity interaction Z-score,[6]; [12],0.952 ± 0.099
same,promoter activity interaction Z-score,[6]; [13],1.24 ± 0.98
same,promoter activity interaction Z-score,[6]; [14],1.3 ± 0.12
same,promoter activity interaction Z-score,[6]; [15],0.429 ± 0.87
same,promoter activity interaction Z-score,[6]; [16],1.04 ± 0.5
same,promoter activity interaction Z-score,[6]; [17],0.552 ± 0.78
same,promoter activity interaction Z-score,[6]; [18],0.284 ± 0.072
same,promoter activity interaction Z-score,[6]; [19],0.995 ± 0.41
same,promoter activity interaction Z-score,[6]; [20],0.554 ± 0.33
same,promoter activity interaction Z-score,[6]; [21],0.54 ± 0.74
same,promoter activity interaction Z-score,[6]; [22],0.774 ± 1.2
